# Laboratory results published in PubChem BioAssay AID651791 (National Center for Advancing Translational Sciences (NCATS), 2012).
# Results filed as inconclusive are left out. Activity calls are given as the source filed them. The call rests on the fitted dose curve; in most records, active means well fitted inhibition curve with a large enough effect; inconclusive means small, poorly fitted or top-dose-only effect; inactive means no such curve, though single readings can be large or run the other way.
# Test: InCell qHTS Assay for Inhibitors of the mTORC1 Signaling Pathway in MEF (Tsc2-/-, p53-/-) Cells: Hit Validation;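 further: phospho-S6 Ser235/236 signal normalized to propidium iodide cell count per well; nearly all actives have a fitted effect of over 75% in size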
# Details: phospho-rpS6 immunofluorescence, 24 h; activity change, negative = inhibition: at 38.3 µM (top of the series)
# Potency means the concentration at half of the fitted maximal effect.
SMILES,"activity change, negative = inhibition",Potency
Cc1nc2nncn2c(NCc2ccc(F)cc2)c1C,-100%,
CCn1c(=N)n(CCOc2ccc(Br)cc2)c2ccccc21,,14.7 µM (active)
COc1ccccc1-c1cc(C(=O)Nc2cc(OC)c(OC)c(OC)c2)no1,1.72%,
Cc1nn(C(C)C(=O)NC2CCC(C)CC2)c(=O)c2c1sc1ccccc12 (stereo not given),-100%,
Cc1cccc(CS(=O)(=O)c2ncc(Cl)c(C(=O)Nc3nnc(C(C)C)s3)n2)c1,,13.1 µM (active)
